Twelve compounds from PubChem BioAssay can be followed below.

Each structure is given as a SMILES string. Active and inactive are the calls of the source.

A short description of test [1]: binders of probe aFSTL3 on microarray, primary screen, stem cell growth factor project, biochemical, small-molecule microarray, fluorescence 635/667 (AID 1064).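 Also: measures binding of the biotinylated anti-FSTL3 antibody to printed compounds.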 The conditions noted are these: higher = more signal.
Test [2] can be described thus: binders from COS7 lysate, DM2A8 probe, primary screen, torsin A project, cell lysate, small-molecule microarray, fluorescence 635/667 (AID 1065). The conditions noted are these: higher = more signal, COS7 lysate expressing mutant human TOR1A.
A short description of test [3]: binders of probe aFGF2 on microarray, primary screen, stem cell growth factor project, biochemical, small-molecule microarray, fluorescence 635/667 (AID 1067).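 Also: measures binding of biotinylated aFGF2 protein to printed compounds on slides; z-score merges feature fluorescence and signal-to-noise across triplicate slides.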 The conditions noted are these: higher = more signal.
Test [4] in a line: binders of probe aFGF10 on microarray, primary screen, stem cell growth factor project, biochemical, small-molecule microarray, fluorescence 635/667 (AID 1071).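 Also: score merges 667 nm spot intensity and signal to noise from triplicate slides.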 The conditions noted are these: higher = more signal.
The target of test [5] is Neurogenic locus notch homolog protein 2 (Homo sapiens) (UniProt Q04721). Briefly: Notch2 binders on small-molecule microarrays, primary screen, biochemical, small-molecule microarray, 635 nm fluorescence, stem cell growth factors (AID 1073). The conditions noted are these: Notch2 binding, higher = more signal.
Test [6] deals with Pro-neuregulin-1, membrane-bound isoform (Homo sapiens) (UniProt Q02297). Briefly: NRG1 binders on small-molecule microarrays, primary screen, psychiatric disease protein project, biochemical, small-molecule microarray, fluorescence 635/667 (AID 1075).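 Also: score combines 667 nm spot fluorescence with signal to noise.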 The conditions noted are these: NRG1 binding, 635 nm fluorescence, higher = more signal.
For test [7], the system named is Neuregulin-1 EGF-like domain. Nature of the test: binders of neuregulin-1 EGF-like domain, primary screen, biochemical, small-molecule microarray, 635 nm fluorescence (AID 1081).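 Also: binding of the protein to compounds printed on small-molecule microarray slides.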 The conditions noted are these: small-molecule microarray binding, higher = more signal.
A short description of test [8]: FRG1 promoter luciferase signal modulators, primary screen, FRG1 inhibition for FSHD, cell-based, C2C12 myotubes, firefly/Renilla luciferase, luminescence (AID 1084). The conditions noted are these: higher = more signal, called active from +8 up or from −8 down.
A short description of test [9]: binders of probe aFST on microarray, primary screen, stem cell growth factor project, biochemical, small-molecule microarray, fluorescence 635/667 (AID 1086).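 Also: score merges 667 nm fluorescence with signal-to-noise of each printed compound spot.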 The conditions noted are these: higher = more signal.
Test [10] is described as follows: binders of probe aHhip on microarray, primary screen, stem cell growth factor project, biochemical, small-molecule microarray, fluorescence 635/667 (AID 1087).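 Also: score merges spot fluorescence at 667nm with spot signal to noise ratio.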 The conditions noted are these: higher = more signal.

Chain of Pro-neuregulin-1, membrane-bound isoform (Homo sapiens) (Q02297 whole entry, looked up, the tested form may be a part, canonical isoform): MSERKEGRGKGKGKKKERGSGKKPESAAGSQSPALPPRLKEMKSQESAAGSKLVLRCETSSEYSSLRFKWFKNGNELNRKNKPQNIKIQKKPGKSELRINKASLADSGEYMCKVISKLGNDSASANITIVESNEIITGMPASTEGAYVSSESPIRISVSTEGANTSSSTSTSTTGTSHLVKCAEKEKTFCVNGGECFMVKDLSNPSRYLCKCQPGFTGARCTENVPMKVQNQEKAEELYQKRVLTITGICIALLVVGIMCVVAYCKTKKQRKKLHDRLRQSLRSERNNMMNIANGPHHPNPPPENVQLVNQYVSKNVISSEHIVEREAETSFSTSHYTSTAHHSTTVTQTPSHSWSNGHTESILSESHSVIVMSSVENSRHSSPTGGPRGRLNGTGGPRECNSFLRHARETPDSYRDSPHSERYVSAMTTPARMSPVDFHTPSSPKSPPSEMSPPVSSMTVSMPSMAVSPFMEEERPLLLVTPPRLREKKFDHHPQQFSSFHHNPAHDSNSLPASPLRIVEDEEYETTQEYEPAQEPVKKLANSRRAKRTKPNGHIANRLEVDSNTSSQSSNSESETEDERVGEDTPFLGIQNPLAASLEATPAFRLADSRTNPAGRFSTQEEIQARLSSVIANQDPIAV
Chain of Neurogenic locus notch homolog protein 2 (Homo sapiens) (Q04721 whole entry, looked up, canonical isoform): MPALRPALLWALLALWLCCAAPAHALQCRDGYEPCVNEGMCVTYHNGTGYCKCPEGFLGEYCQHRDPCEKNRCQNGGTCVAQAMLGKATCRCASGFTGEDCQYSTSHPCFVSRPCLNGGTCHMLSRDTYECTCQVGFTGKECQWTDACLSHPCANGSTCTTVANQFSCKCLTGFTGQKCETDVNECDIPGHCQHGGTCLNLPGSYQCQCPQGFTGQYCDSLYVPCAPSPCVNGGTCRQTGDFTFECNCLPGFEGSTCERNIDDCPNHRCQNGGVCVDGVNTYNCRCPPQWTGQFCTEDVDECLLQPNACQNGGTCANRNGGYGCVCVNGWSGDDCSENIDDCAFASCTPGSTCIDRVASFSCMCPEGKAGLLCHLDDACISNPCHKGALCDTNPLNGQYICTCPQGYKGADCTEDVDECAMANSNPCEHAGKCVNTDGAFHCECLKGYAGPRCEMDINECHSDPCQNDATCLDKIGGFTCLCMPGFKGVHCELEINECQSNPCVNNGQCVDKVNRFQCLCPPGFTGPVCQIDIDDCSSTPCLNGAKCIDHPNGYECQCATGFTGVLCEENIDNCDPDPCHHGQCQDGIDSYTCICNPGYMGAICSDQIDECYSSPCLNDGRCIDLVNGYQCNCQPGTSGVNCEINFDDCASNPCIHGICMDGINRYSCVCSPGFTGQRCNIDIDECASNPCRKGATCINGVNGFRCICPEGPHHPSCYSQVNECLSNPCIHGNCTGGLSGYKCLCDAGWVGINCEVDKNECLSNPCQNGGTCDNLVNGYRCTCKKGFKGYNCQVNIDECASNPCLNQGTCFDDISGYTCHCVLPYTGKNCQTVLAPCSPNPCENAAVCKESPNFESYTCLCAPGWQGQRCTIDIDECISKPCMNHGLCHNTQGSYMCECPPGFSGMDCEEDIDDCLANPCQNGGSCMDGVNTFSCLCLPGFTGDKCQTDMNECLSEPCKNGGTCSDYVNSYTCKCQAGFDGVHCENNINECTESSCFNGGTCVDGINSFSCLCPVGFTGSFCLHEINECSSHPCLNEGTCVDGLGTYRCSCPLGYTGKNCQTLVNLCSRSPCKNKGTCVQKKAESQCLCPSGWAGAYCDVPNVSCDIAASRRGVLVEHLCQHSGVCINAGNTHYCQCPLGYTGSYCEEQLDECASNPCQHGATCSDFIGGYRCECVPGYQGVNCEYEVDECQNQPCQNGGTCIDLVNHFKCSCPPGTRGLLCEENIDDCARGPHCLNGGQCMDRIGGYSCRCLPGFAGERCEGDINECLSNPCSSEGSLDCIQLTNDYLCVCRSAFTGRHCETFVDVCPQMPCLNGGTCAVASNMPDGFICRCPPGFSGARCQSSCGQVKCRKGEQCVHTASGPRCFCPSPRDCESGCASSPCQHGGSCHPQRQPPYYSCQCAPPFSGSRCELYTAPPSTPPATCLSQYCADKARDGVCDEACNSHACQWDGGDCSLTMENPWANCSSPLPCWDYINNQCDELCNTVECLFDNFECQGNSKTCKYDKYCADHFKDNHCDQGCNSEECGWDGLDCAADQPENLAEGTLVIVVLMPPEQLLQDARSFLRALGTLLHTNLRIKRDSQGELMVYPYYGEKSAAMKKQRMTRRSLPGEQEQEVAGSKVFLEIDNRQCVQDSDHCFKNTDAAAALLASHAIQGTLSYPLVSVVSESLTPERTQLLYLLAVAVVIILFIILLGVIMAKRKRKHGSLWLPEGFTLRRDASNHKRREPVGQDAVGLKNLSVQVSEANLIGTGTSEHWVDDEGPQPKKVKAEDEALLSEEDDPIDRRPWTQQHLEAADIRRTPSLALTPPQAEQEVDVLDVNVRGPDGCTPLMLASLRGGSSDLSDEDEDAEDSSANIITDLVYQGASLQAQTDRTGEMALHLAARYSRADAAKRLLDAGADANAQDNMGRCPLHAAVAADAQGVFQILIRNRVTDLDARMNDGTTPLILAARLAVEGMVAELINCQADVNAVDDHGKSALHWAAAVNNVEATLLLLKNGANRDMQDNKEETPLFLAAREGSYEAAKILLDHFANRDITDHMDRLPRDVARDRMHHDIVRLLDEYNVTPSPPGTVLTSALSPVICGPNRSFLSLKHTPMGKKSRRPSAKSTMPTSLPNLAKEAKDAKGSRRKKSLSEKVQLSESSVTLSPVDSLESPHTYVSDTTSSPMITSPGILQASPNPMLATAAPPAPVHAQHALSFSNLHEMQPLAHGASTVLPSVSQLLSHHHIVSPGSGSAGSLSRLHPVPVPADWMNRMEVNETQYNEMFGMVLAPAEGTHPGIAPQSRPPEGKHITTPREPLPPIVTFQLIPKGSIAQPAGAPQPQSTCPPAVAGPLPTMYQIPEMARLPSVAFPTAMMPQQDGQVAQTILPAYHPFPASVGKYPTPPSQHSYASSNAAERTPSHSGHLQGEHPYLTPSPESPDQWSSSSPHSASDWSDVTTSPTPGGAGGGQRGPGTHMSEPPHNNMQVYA

In the case of `O=C1[C@H]2C=C(Br)[C@H](C[C@@H]2OCCCCO)[C@@]12CO2`, the composite z-score in test [1] was -0.441; in [2] it was -0.199; in test [3] it was -0.116; in [4] it was 0.0593; in test [5] it was 0.0769; in test [6], -0.434. Moreover, the composite z-score in [7] was -0.0036; in [9] it was -0.241; in [10], -0.0237. Further, the z-score in test [8] is -0.636 (inactive).
`COc1cc2c(cc1OC)CN(C(=O)[C@H]1[C@@H]3C(=O)O[C@@H](c4ccccc4)[C@@H](c4ccccc4)N3[C@@H](c3ccc(O)cc3)[C@]13C(=O)Nc1ccc(C#CCNC(N)=O)cc13)CC2`: the composite z-score was -0.297 in [1]; 0.0737 in test [2]; -0.0473 in [3]; 0.689 in test [4]; -0.0344 in test [5]; 0.404 in test [6]. Besides, the figures for the composite z-score in [7], in test [9] and in test [10] were 0.37, 0.135 and 0.0854, respectively. Further, the z-score in test [8] was 0.297 (inactive).
Consider `C=CCNC(=O)[C@@H]1[C@H]2C(=O)O[C@H](c3ccccc3)[C@H](c3ccccc3)N2[C@H](c2ccc(OCCO)cc2)[C@@]12C(=O)Nc1ccc(C#Cc3ccc(OC)cc3)cc12`, for which the composite z-score in [1] is -0.175; in test [2], 1.14; in test [3], 0.0969; in test [4], 0.73; in [5], 1.41; in test [6], 1.24. In addition, the composite z-score in test [7] worked out at 1.18; in test [9], 0.4; in test [10], 0.283. Further, the z-score in test [8] was 0.994 (inactive).
With `C=C(CCCC)C(=O)CC[C@H](OC(C)=O)c1cccc(OCCO)c1`, the composite z-score in test [1] is 0.137; in [2] it was -0.475; in test [3], -0.148; in [4], -0.177; in test [5], -1.47; in test [6], -0.331. Moreover, the composite z-score in test [7] is -0.159; in [9], -0.463; in [10], -0.137. Moreover, the z-score in test [8] is 0.818 (inactive).
As to `C=CC[C@@]1(C(=O)NCc2ccccc2)N=C(c2ccc(OCCCO)cc2)O[C@@H]1c1ccccc1N=[N+]=[N-]`, the composite z-score was 0.127 in test [1]; 0.852 in test [2]; 0.071 in [3]; 0.942 in [4]; 1.44 in [5]; 1.74 in test [6]. The composite z-score came out at 1.27 in test [7], 1.31 in test [9] and 0.111 in test [10]. Moreover, in test [8], the z-score was 0.206 (inactive).
Take `OC([C@@H]1CC(c2ccccc2)=NO1)[C@H]1CC(c2ccccc2)=NO1` (stereo not given in full): the composite z-score in test [1] is 0.0787; in [2], -0.141; in test [3], -0.0634; in [4] it was 0.287; in test [5], 0.178; in test [6] it was -0.0896. Also, the composite z-score in test [7] was 0.563; in test [9], 0.227; in test [10] it was 0.0024. For the same compound, the z-score in [8] was 0.364 (inactive).
As for `[N-]=[N+]=Nc1ccccc1[C@H]1OC(c2ccc(OCCCO)cc2)=N[C@@]1(Cc1ccccc1)C(=O)O`, the composite z-score is 0.0481 in test [1]; 0.466 in test [2]; 0.0363 in test [3]; 0.641 in [4]; 1.05 in test [5]; 1.69 in test [6]. Also, the results for the composite z-score in test [7], in [9] and in test [10] were 1.3, 0.693 and -0.374, respectively. For the same compound, the z-score in test [8] is 1.02 (inactive).
With `COCCOC(=O)N1C(=O)[C@@]2(c3cc(C#CCNC(N)=O)ccc31)[C@H](C(=O)NC[C@H](O)c1ccccc1)[C@H]1C(=O)O[C@H](c3ccccc3)[C@H](c3ccccc3)N1[C@@H]2c1ccccc1OCCO`, the composite z-score in test [1] is -0.12; in test [2], 0.294; in test [3] it was -0.0899; in test [4], 0.745; in test [5], 1.11; in test [6], 0.891. Also, the composite z-score was 1.09 in [7], -0.177 in [9] and -0.113 in test [10]. Further, the z-score in test [8] was -0.864 (inactive).
In the case of `COC(=O)C(CC#Cc1ccc2c(c1)[C@]1(C(=O)N2)[C@H](C(=O)O)[C@H]2C(=O)O[C@H](c3ccccc3)[C@H](c3ccccc3)N2[C@@H]1c1ccc(O)cc1)C(=O)OC`, the composite z-score in test [1] is 0.43; in [2], 0.108; in [3], -0.0973; in test [4], 0.528; in [5], -0.806; in test [6], 1.42. For the same compound, the composite z-score in test [7] was 1.23; in test [9] it was -0.384; in test [10], -0.236. The z-score in [8] is 1.34 (inactive).
Turning to `COCCOC(=O)N1C(=O)[C@@]2(c3cc(C#Cc4ccc(OC)cc4)ccc31)[C@H](C(=O)N1CCCCCCC1)[C@H]1C(=O)O[C@H](c3ccccc3)[C@H](c3ccccc3)N1[C@@H]2c1ccc(OCCO)cc1`, the composite z-score was 2.85 in test [1]; 1.49 in test [2]; 0.233 in test [3]; 0.662 in test [4]; 0.845 in test [5]; 1.01 in test [6]. Besides, the composite z-score was 0.972 in test [7], 2.43 in [9] and 3.2 in test [10]. Further, the z-score in [8] was -0.738 (inactive).
`COC(=O)c1c(CC[C@@H](CO)NC(=O)N[C@@H](C)Cn2cc(C3(O)CCCCC3)nn2)oc(C(C)=O)c1C(=O)OC`: the composite z-score is -0.548 in [1]; 1.14 in test [2]; -0.0512 in test [3]; 1.01 in test [4]; 1.25 in test [5]; 0.518 in test [6]. For the same compound, the composite z-score was 1.3 in [7], 0.817 in test [9] and -0.184 in test [10]. The z-score in test [8] is 1.2 (inactive).
Take `CCC(CC)C(O)C1C=CC2C(=O)N(C)C(=O)C2N1Nc1ccccc1` (stereo not given): the composite z-score in [1] worked out at 0.53; in [2], 0.219; in test [3] it was 0.117; in [4], 0.258; in test [5], 1.47; in test [6], 1.47. In addition, the composite z-score is 0.816 in test [7], 0.876 in test [9] and -0.134 in test [10]. Moreover, in test [8], the z-score is 1.97 (inactive).
